Drawing on PubChem BioAssay, this text covers composite z-score and z-score for 6 molecules.

The source made the active and inactive calls. Unless noted, no rule for the calls is given here.

The nature of assay [1]: compounds binding Alexa647 anti-His antibody – biochemical, small-molecule microarray, 635 nm fluorescence, artefact control for SMM control protein annotation, primary screen (AID 1128).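 Also: score merges feature fluorescence with signal-to-noise for each printed compound spot.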 Particulars: higher = more signal.
For assay [2], the system named is Human papillomavirus type 1a E7 protein (residues 1-88). Nature of the assay: HPV1a E7 small-molecule binders, primary screen, biochemical, small-molecule microarray, residues 1-88, 635 nm (AID 1129). Particulars: small-molecule microarray binding, fluorescence 635 nm; higher = more signal.
In assay [3] the target is Focal adhesion kinase 1 (Homo sapiens) (UniProt Q05397). Nature of the assay: PTK2 protein binding on printed compound slides – biochemical, small-molecule microarray, 635/667 nm fluorescence, BSA, DTT, primary screen (AID 1130).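 Also: composite of spot emission at 667 nm and signal to noise over triplicate slides.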 Particulars: 635 nm fluorescence, higher = more signal.
Sequence of Focal adhesion kinase 1 (Homo sapiens) (Q05397 whole entry, looked up): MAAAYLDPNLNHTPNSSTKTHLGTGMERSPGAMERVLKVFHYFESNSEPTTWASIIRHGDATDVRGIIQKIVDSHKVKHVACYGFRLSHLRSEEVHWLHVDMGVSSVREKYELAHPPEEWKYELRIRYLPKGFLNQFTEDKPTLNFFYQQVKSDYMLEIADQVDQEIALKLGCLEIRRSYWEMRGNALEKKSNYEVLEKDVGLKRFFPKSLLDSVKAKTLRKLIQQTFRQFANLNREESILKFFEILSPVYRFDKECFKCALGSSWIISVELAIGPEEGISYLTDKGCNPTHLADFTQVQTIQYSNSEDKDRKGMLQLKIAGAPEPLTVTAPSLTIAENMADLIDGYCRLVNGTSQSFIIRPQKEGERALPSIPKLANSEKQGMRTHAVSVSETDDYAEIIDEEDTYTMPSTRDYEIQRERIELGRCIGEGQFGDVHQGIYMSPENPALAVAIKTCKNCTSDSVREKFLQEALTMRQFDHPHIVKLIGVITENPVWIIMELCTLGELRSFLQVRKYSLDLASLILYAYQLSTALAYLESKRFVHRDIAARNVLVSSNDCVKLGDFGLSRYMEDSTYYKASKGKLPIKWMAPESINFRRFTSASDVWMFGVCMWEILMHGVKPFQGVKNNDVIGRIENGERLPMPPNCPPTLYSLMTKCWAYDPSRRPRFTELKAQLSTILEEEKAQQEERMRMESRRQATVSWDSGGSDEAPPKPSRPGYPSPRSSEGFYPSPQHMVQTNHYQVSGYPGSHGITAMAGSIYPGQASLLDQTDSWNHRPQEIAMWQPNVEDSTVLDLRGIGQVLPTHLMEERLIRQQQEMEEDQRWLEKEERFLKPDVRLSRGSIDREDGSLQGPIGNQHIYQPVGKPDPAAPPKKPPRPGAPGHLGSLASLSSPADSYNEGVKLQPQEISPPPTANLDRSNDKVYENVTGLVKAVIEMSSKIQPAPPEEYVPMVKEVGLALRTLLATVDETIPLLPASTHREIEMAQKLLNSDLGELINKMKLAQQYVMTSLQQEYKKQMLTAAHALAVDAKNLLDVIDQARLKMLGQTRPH
Assay [4] relates to Fibrinogen (Alexa647-labelled). Nature of the assay: Alexa647-fibrinogen binding to printed small molecules – biochemical, small-molecule microarray, 635/667 nm fluorescence, artefact control for SMM control-protein annotation, profiling panel (AID 1131).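 Also: z-score merges 667 nm fluorescence with per-spot signal-to-noise over triplicate slides.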 Particulars: fibrinogen-A647 binding fluorescence, higher = more signal.
Assay [5] deals with Follistatin (Homo sapiens) (UniProt P19883). Put plainly: FST protein binding to printed compounds – biochemical, small-molecule microarray, 635/667 nm fluorescence, primary screen (AID 1132). Particulars: 635 nm fluorescence, higher = more signal.
Sequence of Follistatin (Homo sapiens) (P19883 whole entry, looked up): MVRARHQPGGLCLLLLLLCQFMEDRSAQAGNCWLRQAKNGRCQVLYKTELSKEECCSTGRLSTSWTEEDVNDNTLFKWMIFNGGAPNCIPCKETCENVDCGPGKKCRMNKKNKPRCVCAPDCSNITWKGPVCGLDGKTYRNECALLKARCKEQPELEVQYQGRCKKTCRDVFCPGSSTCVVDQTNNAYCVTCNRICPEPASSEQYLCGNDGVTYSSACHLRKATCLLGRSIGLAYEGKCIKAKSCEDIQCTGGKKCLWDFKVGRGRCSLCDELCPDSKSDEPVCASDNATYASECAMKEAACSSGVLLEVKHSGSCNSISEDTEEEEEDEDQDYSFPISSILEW
Assay [6] addresses Fibroblast growth factor 2 (Homo sapiens) (UniProt P09038). Put plainly: basic fibroblast growth factor binding to printed compounds – biochemical, small-molecule microarray, 635/667 nm fluorescence, primary screen (AID 1133). The following applies: FGF2, fluorescence 635/667, higher = more signal.
Assay [7] is described as follows: JC-1 mitochondrial potential readout, lung cancer cells – cell-based, A549, JC-1 fluorescence, basal, 24 h, 100 nL, profiling panel (AID 1138).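 Also: A549 lung adenocarcinoma cells under basal conditions with no added stimulus; test concentration not given here.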 The following applies: higher = more signal.
The next assay deals with Lefty1. Put plainly: Lefty1 protein binding to printed compounds – biochemical, small-molecule microarray, 635/667 nm fluorescence, primary screen (AID 1139). The following applies: fluorescence 635/667, higher = more signal.
The test system of assay [8] is wheat germ agglutinin (Triticum aestivum), Alexa647-labelled. Nature of the assay: Alexa647-WGA lectin binding to printed small molecules – biochemical, small-molecule microarray, 635/667 nm fluorescence, artefact control for SMM control-protein annotation, profiling panel (AID 1140).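 Also: score merges 667 nm feature emission with signal to noise over triplicate slides.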 The following applies: WGA-A647 binding, 635 nm fluorescence, higher = more signal.

For assay [9], the target named is Luciferin 4-monooxygenase (Photinus pyralis) (UniProt P08659). Put plainly: inhibition of purified Photinus pyralis luciferase – biochemical, luminescence, purified enzyme, 2006 set, primary screen (AID 1141).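 Also: cell-free assay with purified firefly luciferase at 100 ng per well in PBS; test concentration not given here.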 The following applies: purified firefly luciferase, SteadyGlo luminescence, 30 min; higher = more signal, called active from +8 up or from −8 down.
Sequence of Luciferin 4-monooxygenase (Photinus pyralis) (P08659 whole entry, looked up): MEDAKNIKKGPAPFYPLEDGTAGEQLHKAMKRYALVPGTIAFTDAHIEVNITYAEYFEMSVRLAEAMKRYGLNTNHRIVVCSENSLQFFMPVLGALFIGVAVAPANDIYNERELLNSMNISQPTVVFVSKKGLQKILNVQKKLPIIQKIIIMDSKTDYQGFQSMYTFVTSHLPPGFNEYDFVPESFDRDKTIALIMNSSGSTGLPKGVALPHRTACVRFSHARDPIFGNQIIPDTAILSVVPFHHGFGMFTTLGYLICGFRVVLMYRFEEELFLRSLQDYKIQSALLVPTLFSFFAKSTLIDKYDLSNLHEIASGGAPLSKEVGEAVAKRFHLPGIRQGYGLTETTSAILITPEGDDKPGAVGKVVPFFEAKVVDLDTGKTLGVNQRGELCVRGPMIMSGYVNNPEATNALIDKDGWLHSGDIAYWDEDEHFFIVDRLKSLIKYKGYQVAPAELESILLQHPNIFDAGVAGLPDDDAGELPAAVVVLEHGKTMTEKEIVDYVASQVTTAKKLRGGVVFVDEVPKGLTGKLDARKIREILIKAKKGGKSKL
Assay [10] has as its system Wnt5a (protein binding on small-molecule microarray). Nature of the assay: small molecules binding Wnt5a protein – biophysical, small-molecule microarray, 635/667 nm fluorescence, primary screen (AID 1142).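 Also: fluorescence read at 667 nm with signal to noise per printed feature.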 Particulars: 635 nm fluorescence, higher = more signal.
Assay [11] is described as follows: ATP-based viability of Huh7 replicon cells – cell-based, CellTiter-Glo luminescence, basal, 48 h, cytotoxicity control for HCV replication inhibitor project, primary screen (AID 1143).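 Also: Huh7 hepatoma cells carrying a hepatitis C replication reporter with no stimulus; test concentration not given here.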 Particulars: higher = more signal, called active from +8 up or from −8 down. In general terms: Replicon systems follow genome replication, usually without infectious particles.
Assay [12] in a line: Pseudomonas biofilm growth suppression – PAO1 strain, BacTiter-Glo luminescence, LB-PBS, primary screen (AID 1144). Particulars: P. aeruginosa PAO1 biofilm, 12 h, higher = more signal.
A short description of assay [13]: basal CRE-LacZ reporter activity in PC12 – cell-based, unstimulated, primary screen (AID 1145). The following applies: no forskolin, luminescence, 4.5 h, higher = more signal, called active from +8 up or from −8 down.
Assay [14] is described as follows: forskolin-driven CRE-LacZ activity in PC12 – cell-based, CRE-LacZ reporter, forskolin-stimulated, primary screen (AID 1146).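 Also: PC12 cells with 6xCRE LacZ reporter stimulated by forskolin 10 µM; beta-galactosidase reporter signal reflecting CREB driven transcription.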 Particulars: luminescence, 4.5 h, higher = more signal, called active from +8 up or from −8 down.
Assay [15] concerns the target Streptavidin (Streptomyces avidinii) (UniProt P22629). Put plainly: compounds binding control protein streptavidin – biophysical, small-molecule microarray, 635/667 nm fluorescence, artefact control for SMM compound annotation, primary screen (AID 1147).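 Also: signal reflects streptavidin binding to arrayed compounds as a control protein.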 Particulars: higher = more signal.
Assay [16] is described as follows: probe aInhba binding on compound microarray – biochemical, small-molecule microarray, 635/667 nm fluorescence, primary screen (AID 1148).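 Also: score merges 667nm spot fluorescence with signal-to-noise for antibody binding to printed compounds.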 The following applies: higher = more signal.
The target of assay [17] is Torsin-1A (Homo sapiens) (UniProt O14656). Nature of the assay: TOR1A wild-type binding on microarray – cell lysate, small-molecule microarray, lysate, 635/667 nm, primary screen (AID 1149). Particulars: COS7 hTOR1A-WT lysate, 635 nm fluorescence, higher = more signal.
Sequence of Torsin-1A (Homo sapiens) (O14656 whole entry, looked up): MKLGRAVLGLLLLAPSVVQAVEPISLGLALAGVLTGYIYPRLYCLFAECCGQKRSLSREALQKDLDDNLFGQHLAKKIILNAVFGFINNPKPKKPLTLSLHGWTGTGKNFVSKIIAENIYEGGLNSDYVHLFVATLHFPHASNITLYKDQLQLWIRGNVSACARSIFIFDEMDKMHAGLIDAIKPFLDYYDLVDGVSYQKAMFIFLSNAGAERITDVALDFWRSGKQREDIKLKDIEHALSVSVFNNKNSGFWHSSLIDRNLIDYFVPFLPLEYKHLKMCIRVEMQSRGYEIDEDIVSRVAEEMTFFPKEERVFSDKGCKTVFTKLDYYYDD
For assay [18] the target is unchanged. Put plainly: torsin A mutant lysate binding on microarrays – cell lysate, small-molecule microarray, COS7 lysate, 635/667 nm fluorescence, primary screen (AID 1150).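 Also: score pools 667 nm emission and signal to noise measuring lysate protein binding.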 The following applies: COS7 hTOR1A mutant lysate, 635 nm fluorescence, higher = more signal.
The test system of assay [19] is Sonic hedgehog protein (Shh). Put plainly: Sonic hedgehog microarray binding compounds – biochemical, small-molecule microarray, 635/667 nm fluorescence, primary screen (AID 1151).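 Also: Shh protein binding to compounds spotted on small-molecule microarray slides; score combines spot fluorescence intensity with signal-to-noise across triplicate slides.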 Particulars: 635 nm fluorescence, higher = more signal.

Sequence of Streptavidin (Streptomyces avidinii) (P22629 whole entry, looked up): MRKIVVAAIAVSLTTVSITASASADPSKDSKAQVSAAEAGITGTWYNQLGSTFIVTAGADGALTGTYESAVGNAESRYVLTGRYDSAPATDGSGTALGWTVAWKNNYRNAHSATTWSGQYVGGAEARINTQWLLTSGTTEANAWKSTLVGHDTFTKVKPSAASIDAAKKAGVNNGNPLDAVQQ
Sequence of Fibroblast growth factor 2 (Homo sapiens) (P09038 whole entry, looked up): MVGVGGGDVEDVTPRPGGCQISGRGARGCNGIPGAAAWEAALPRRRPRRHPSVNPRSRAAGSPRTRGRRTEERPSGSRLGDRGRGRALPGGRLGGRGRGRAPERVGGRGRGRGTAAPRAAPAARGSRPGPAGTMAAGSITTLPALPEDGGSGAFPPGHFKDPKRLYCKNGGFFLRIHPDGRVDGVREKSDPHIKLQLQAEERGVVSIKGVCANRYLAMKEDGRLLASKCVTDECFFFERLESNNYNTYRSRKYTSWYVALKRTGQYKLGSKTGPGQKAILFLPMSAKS

For `Cc1c(NC(=O)/C(C#N)=C/C=C/c2ccc([N+](=O)[O-])cc2)c(=O)n(-c2ccccc2)n1C`, the composite z-score in assay [1] was 2.04; in assay [2] it was 1.18; in assay [3], -0.0384; in assay [4], 1.02; in assay [5] it was 1.06; in assay [6] it was 1.11. Further, the composite z-score came out at 0.78 in the assay with Lefty1; 0.685 in [8]; 0.388 in assay [10]; 1.32 in [15]; 0.0301 in assay [16]; 0.321 with Torsin-1A (Homo sapiens) [17]. For the same molecule, the composite z-score was determined as 0.468 with Torsin-1A (Homo sapiens) [18] and 0.569 in assay [19]. Moreover, the z-score is 0.138 in assay [7]; -4.99 (inactive) in assay [9]; -0.997 (inactive) in [11]; 1.12 (inactive) in [12]; 0.829 (inactive) in assay [13]; 0.732 (inactive) in assay [14].
Turning to `CCCCC(=C=CC[C@H](O)c1ccccc1OCCO)CCO`, the composite z-score is 2.08 in assay [1]; 0.118 in assay [2]; 0.0679 in assay [3]; -0.472 in assay [4]; 0.689 in [5]; 0.749 in assay [6]. Further, the composite z-score was 0.342 in the assay on Lefty1; -0.298 in assay [8]; -0.0677 in assay [10]; -0.356 in assay [15]; -0.0762 in assay [16]; -0.309 with Torsin-1A (Homo sapiens) [17]. Besides, the composite z-score with Torsin-1A (Homo sapiens) [18] was 0.0868; in assay [19], 0.704. The z-score was -0.378 in assay [7]; 0.207 (inactive) in assay [9]; -0.0854 (inactive) in [11]; 0.235 (inactive) in [12]; 4.29 (inactive) in [13]; 1.37 (inactive) in assay [14].
Consider `COC(=O)[C@@]1(Cc2ccc(F)cc2)[C@H]2c3cc(C(=O)N(C)C)n(Cc4cccc5ccccc45)c3C[C@H]2CN1C(=O)c1ccccc1`, for which the composite z-score in assay [1] was 0.497; in assay [2], 1.11; in [3], 0.705; in assay [4], 0.338; in assay [5], 0.137; in assay [6] it was -0.617. Also, the composite z-score in the assay with Lefty1 is -0.446; in assay [8], 0.115; in [10], 1.23; in [15], 0.0609; in assay [16], 0.115; with Torsin-1A (Homo sapiens) [17], 0.639. For the same molecule, the composite z-score with Torsin-1A (Homo sapiens) [18] was 1.49; in assay [19] it was -0.685. Besides, the z-score in [7] is 0.319; in assay [9], 4.74 (inactive); in [11] it was -0.741 (inactive); in assay [12] it was 0.529 (inactive); in assay [13], 0.0075 (inactive); in assay [14], 0.287 (inactive).
For the molecule `CC(C)[Si]1(C(C)C)OCc2cc(-c3ccc(-c4ccc(Cl)c(Cl)c4)o3)nc(-c3ccc(Oc4ccccc4)cc3)c21`, the composite z-score in assay [1] was -0.768; in assay [2] it was -1.88; in [3], -0.0554; in assay [4], -1.02; in assay [5], -1.21; in assay [6], -1.57. Further, the composite z-score was -1.34 with Lefty1; -0.0312 in assay [8]; -0.615 in [10]; -0.767 in assay [15]; -0.382 in assay [16]; -1.33 with Torsin-1A (Homo sapiens) [17]. Also, the composite z-score with Torsin-1A (Homo sapiens) [18] is -2.07; in [19], -0.976. In addition, the z-score in assay [7] is 0.229; in assay [9] it was 0.586 (inactive); in [11], -0.558 (inactive); in assay [12], 0.457 (inactive); in [13], 0.251 (inactive); in assay [14], -0.835 (inactive).
Regarding `O=C1O[C@H](c2ccccc2)[C@H](c2ccccc2)N2[C@H]1[C@@H](C(=O)N1CCN(c3ncccn3)CC1)[C@]1(C(=O)Nc3ccc(C#CC4(O)CCCCCC4)cc31)[C@H]2c1ccc(O)cc1`, the composite z-score in [1] turned out to be 1.75; in [2], 1.2; in [3], 0.62; in [4] it was 0.902; in assay [5], 0.951; in [6], 0.89. Moreover, the composite z-score in the assay with Lefty1 is 0.58; in assay [8], 1.06; in assay [10], 0.675; in assay [15] it was -0.0103; in assay [16], 0.096; with Torsin-1A (Homo sapiens) [17], 0.574. In addition, the composite z-score with Torsin-1A (Homo sapiens) [18] was 0.0774; in assay [19], 1.93. The z-score was 1.36 in assay [7]; -1.63 (inactive) in assay [9]; -2.43 (inactive) in assay [11]; -0.759 (inactive) in assay [12]; -0.258 (inactive) in [13]; -0.296 (inactive) in [14].
On to `C=C[C@@H](CO)NS(=O)(=O)c1ccc(Br)cc1`, for which the composite z-score in assay [1] was -0.371; in assay [2] it was -0.371; in assay [3], 0.169; in assay [4] it was -0.387; in [5], 0.0216; in assay [6], -0.446. The composite z-score in the assay on Lefty1 is -0.809; in [8], -0.448; in assay [10], 0.236; in assay [15] it was -0.232; in assay [16] it was -0.154; in the assay with Torsin-1A (Homo sapiens) [17] it was -0.0176. Further, the composite z-score in the assay with Torsin-1A (Homo sapiens) [18] was -0.354; in [19], -0.317. In addition, the z-score in assay [7] was -0.297; in [9] it was -1.23 (inactive); in assay [11], -2.14 (inactive); in assay [12], -1.74 (inactive); in [13] it was 1.54 (inactive); in [14], -0.52 (inactive).
